Source: PubChem
MITF primary: inhibitors of human MITF. AID 1259374. inhibition, % at 2.6 µM. AlphaScreen MITF homodimerization, bead proximity signal. 650,000 compounds, 0.91% hits. O75030; in the data active = inhibition above about 50%;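 note: 0% = vehicle wells with protein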
Target sequence (O75030 whole entry, looked up): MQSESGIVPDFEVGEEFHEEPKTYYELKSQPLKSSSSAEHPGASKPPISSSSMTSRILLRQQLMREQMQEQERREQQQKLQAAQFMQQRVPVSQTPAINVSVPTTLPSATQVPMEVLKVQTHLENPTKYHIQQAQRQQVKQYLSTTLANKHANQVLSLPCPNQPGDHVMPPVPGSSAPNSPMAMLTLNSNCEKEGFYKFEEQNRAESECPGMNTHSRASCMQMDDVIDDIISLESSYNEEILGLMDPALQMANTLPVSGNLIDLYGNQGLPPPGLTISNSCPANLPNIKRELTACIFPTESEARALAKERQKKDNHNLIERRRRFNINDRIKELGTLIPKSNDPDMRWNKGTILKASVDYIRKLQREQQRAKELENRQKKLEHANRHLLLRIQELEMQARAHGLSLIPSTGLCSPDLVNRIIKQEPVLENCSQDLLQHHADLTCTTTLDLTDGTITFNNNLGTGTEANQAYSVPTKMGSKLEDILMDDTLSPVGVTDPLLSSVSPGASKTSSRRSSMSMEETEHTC
FBW7 activator: human FBW7 E3 ligase activation, primary screen; 650,000 compounds, 0.13% hits; AlphaScreen FBW7–phospho-cyclin E peptide binding, activator screen; Q969H0; normalized activity (activation), % at 26.1 µM; AID 1259310; in the data active = normalized activity above about 1.9%;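 note: purified mutant Fbw7 with reduced substrate affinity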
GPR151 activ: activates the human receptor GPR151. PathHunter beta-arrestin GPR151 cells, luminescence. activation, % at 11.2 µM. 650,000 compounds, 1% hits; in the data active = activation above about 4.9%;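 note: 0% = median of compound wells and 100% = cells with positive control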
TEAD-YAP inh: TEAD-YAP interaction inhibition; HEK-TIYL cells, TEAD-Gal4/YAP UAS-luciferase luminescence; inhibition, % at 9.12 µM; 640,000 compounds, 1.4% hits; AID 1259422; in the data active = inhibition above about 32%;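 note: 0% = median of test compound wells and 100% = reference inhibitor wells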
MITF confirm: human MITF inhibition, confirmation. AlphaScreen MITF homodimerization, biotin/His-MITF beads. inhibition, % at 2.6 µM. shares compounds with MITF primary. 4,700 compounds, 16% hits;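 active = inhibition above a cutoff derived from the DMSO control wells, cut at about 28% in these data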;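 note: 0% = MITF dimer wells with DMSO only; inhibitors lower the bead chemiluminescence by keeping MITF from dimerizing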
AS interf DR: AlphaScreen optical interference, dose response counter-screen | shares compounds with MITF primary | AlphaScreen optical interference counterscreen, cell-free | IC50, µM | 480 compounds, 6% hits | AID 1259373; call rule not given here
AlphaScreen intf2: counter-screen: compounds optically interfering with AlphaScreen | inhibition, % at 2.6 µM | shares compounds with MITF primary | AID 1259376 | LysRS AlphaScreen counterscreen, signal interference, triplicate | 4,700 compounds, 7.6% hits;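 active = inhibition above a cutoff derived from the DMSO control wells, cut at about 30% in these data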
An asterisk follows results filed as active; · = not tested or not shown. Most compounds without a hit are left out; they make up all but 3.4% or so of the library.

SMILES	MITF primary	FBW7 activator	GPR151 activ	TEAD-YAP inh	MITF confirm	AlphaScreen intf2	others
COc1cccc(CN2CCC(N3CCN(c4ccccc4)CC3)CC2)c1OC	56*	0	0	5	-9	-3
CCC(C)(C)NC(=O)C(OC(=O)c1ccco1)c1ccc(OC)cc1 (configuration not stated)	12	0	1	-5	·	·
Cc1cccc(N2C(=O)C3C4C=CC(O4)C3C2=O)c1C (configuration not stated)	51*	-1	0	6	-1	10
O=c1[nH]c(CN2CCCCC2)nc2scc(-c3cccs3)c12	-7	0	1	-14	·	·
c1ccc2c(Nc3nc(NCc4nc5ccccc5[nH]4)c4ncn(-c5ccsc5)c4n3)nccc2c1	62*	1	2	27	-7	11
CCCN(CCC)S(=O)(=O)c1ccc(C(=O)Nc2sc3c(c2C(N)=O)CCN(CC)C3)cc1	71*	0	1	0	-2	-4
COc1ccc(CCNC(=O)CN2CCN(Cc3nc(-c4ccco4)cs3)CC2)cc1OC	70*	-1	0	8	28*	12	AS interf DR=>6.5
COc1ccc(CN2CCC(N3CCCCC3)CC2)c(OC)c1	25	0	-1	1	·	·
CCC(C)NCCOc1ccccc1F (configuration not stated)	53*	0	0	-7	-12	1
c1ccc2c(c1)ncn2CC1CCN(Cc2cn3ccccc3n2)CC1	89*	0	3	12	29*	17	AS interf DR=>6.5
O=C(c1cccc(Cl)c1)N1CCN(Cc2ccccc2Cl)CC1	58*	0	2	-9	8	12
Nc1ccc(NCCO)c(N)c1	57*	-1	-1	-1	52*	-5	AS interf DR=>5.9
CCCCON1C(=O)C2C3OC(C2C1=O)C1C3C2(Cl)CC1(Cl)C(Cl)=C2Cl (configuration not stated)	21	0	-1	-5	·	·
c1ccc(-c2cnc3ccc(NC4CCOCC4)nn23)cc1	-5	-1	0	23	·	·
O=C(Nc1c2c(nn1-c1ccc(F)cc1)CSC2)c1ccc(Br)o1	6	0	2	11	·	·
CCN(CC)C(=O)C1CCCN(Cc2cccc(F)c2)C1 (configuration not stated)	58*	0	-1	2	-1	0
O=C(/C=C/c1ccco1)NCCCCNC(=O)/C=C/c1ccco1	57*	0	0	-29	71*	8	AS interf DR=>6.5
CC(CCn1cccn1)NC(=O)c1cc(COc2ccc3ncccc3c2)on1 (configuration not stated)	10	0	1	16	·	·
O=C(CNCC1CCCCC1)Nc1ccc(CN2CCCCC2)cc1	63*	0	0	-1	10	14
CC(C)NC(=O)c1cc2n(n1)C(C(F)(F)F)CC(c1ccccc1)N2 (configuration not stated)	9	0	3	1	·	·
CCCCNCCOCCOc1ccc(Cl)cc1	80*	0	2	-3	-8	-4
CN(C)c1ccc(C2C(=O)N(C3CCCCC3)CC(=O)N2Cc2cccs2)cc1 (configuration not stated)	0	0	1	30	·	·
CCOc1ccc(Nc2cc(C)nc3ccc(OC)cc23)cc1	11	0	1	12	·	·
O=C(NCCc1ccc(O)cc1)c1cnc(-c2cccs2)s1	27	0	3	-16	·	·
Cc1ccc(N2C(=O)/C(=C/c3ccco3)C(=O)NC2=S)cc1	-15	0	1	-6	·	·
SMILES	MITF primary	FBW7 activator	GPR151 activ	TEAD-YAP inh	MITF confirm	AlphaScreen intf2	others
O=C(c1cccc(F)c1)N1CCN(Cc2cccc(F)c2)CC1	57*	0	-1	-6	6	16
COc1ccc(CN2CCCC(C(=O)N3CCCC3)C2)c(OC)c1 (configuration not stated)	54*	0	-1	8	-15	-3
COC(=O)CSc1nnc(-c2ccncc2)n1Cc1ccco1	-8	0	0	8	·	·
CCN1CCN(CCCCOc2cccc(C(F)(F)F)c2)CC1	64*	0	0	10	7	7
O=C(Cc1ccccc1)NCCn1ncc2c(N3CCN(c4ccc(F)cc4)CC3)ncnc21	0	0	1	12	·	·
COCc1cc(C)nc2sc3c(=O)n(-c4ccc(C)cc4C)nnc3c12	16	0	1	5	·	·
COc1ccc(-c2cn3cccnc3n2)cc1NC(=O)COc1ccc(Cl)cc1	19	1	-1	-29	·	·
CS(=O)(=O)N(CC(=O)N1CCN(Cc2ccc3c(c2)OCO3)CC1)c1ccc(F)cc1	75*	0	0	2	-5	-2
